Results reported in PubChem BioAssay AID1159580 (chemical genetic matrix, 2015).
In all, about 5,500 compounds went through this assay and about 2,000 (36%) were called active. Roughly 18% stayed inconclusive and do not appear here. No stated cut-off is given here; in the data, active means normalized growth mostly below about 0.91 (no sharp cut-off); inconclusive means no clear call, values can overlap the other calls; inactive means mostly above about 0.92. The list shows a part of the results.

Test: chemical genetic growth profiling, strain panel (AID 1159580);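 further: tested at 20 µM; growth read once vehicle control cultures reached saturation at 30 °C; 1 = growth at the plate median or of vehicle wells; lower values mean less growth of the strain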
Conditions: S. cerevisiae deletion strains, growth OD
[1] = locus YDL101C, strain DUN1, hits give low values
[2] = locus YHR030C, strain SLT2, hits give low values

Measured: normalized growth

O=C(Nc1cccnc1)c1cccc(Cl)c1Cl
inactive: locus YAL013W, strain DEP1, hits give low values 0.977 | locus YBR229C, strain ROT2, hits give low values 0.993 | [1] 0.98 | locus YDL134C, strain PPH21, hits give low values 0.988 | locus YDR150W, strain NUM1, hits give low values 0.957 | locus YEL061C, strain CIN8, hits give low values 0.971 | locus YGR078C, strain PAC10, hits give low values 0.983 | [2] 0.935 | locus YHR087W, strain rtc3, hits give low values 0.99 | locus YJL187C, strain SWE1, hits give low values 1.01 | locus YJR043C, strain POL32, hits give low values 0.993 | locus YJR075W, strain HOC1, hits give low values 0.991 | locus YKL190W, strain CNB1, hits give low values 0.989 | locus YLR039C, strain RIC1, hits give low values 1.02 | locus YLR058C, strain SHM2 (second series), hits give low values 1 | locus YLR085C, strain ARP6, hits give low values 0.955 | locus YLR262C, strain YPT6, hits give low values 1.01 | locus YML094W, strain GIM5, hits give low values 0.946 | locus YMR219W, strain ESC1, hits give low values 0.992 | locus YMR263W, strain SAP30, hits give low values 1.01 | locus YMR307W, strain GAS1, hits give low values 1.01 | locus YNL128W, strain TEP1, hits give low values 0.976 | locus YNL153C, strain GIM3, hits give low values 0.994 | locus YNL298W, strain CLA4 (second series), hits give low values 0.946 | locus YNL322C, strain KRE1, hits give low values 0.982 | locus YNR030W, strain Alg12, hits give low values 0.975 | locus YOL006C, strain TOP1, hits give low values 0.943 | locus YPL055C, strain LGE1, hits give low values 1.02 | locus YPL241C, strain CIN2, hits give low values 0.985 | locus YPR135W, strain CTF4, hits give low values 0.856

O=C(Nc1cccnc1)c1cc2c(s1)-c1ccccc1CC2
active: locus YDR477W, strain SNF1, hits give low values 0.666 | locus YER123W, strain YCK3, hits give low values 0.592 | locus YER133W, strain GLC7, hits give low values 0.548 | locus YGR040W, strain KSS1, hits give low values 0.614 | locus YGR052W, strain FMP48, hits give low values 0.602 | [2] 0.477 | locus YHR079C, strain IRE1, hits give low values 0.495 | locus YHR082C, strain KSP1, hits give low values 0.583 | locus YJL095W, strain BCK1, hits give low values 0.482 | locus YKL203C, strain TOR2, hits give low values 0.59 | locus YLR113W, strain HOG1, hits give low values 0.394 | locus YML070W, strain DAK1, hits give low values 0.679 | locus YNL183C, strain NPR1, hits give low values 0.455 | locus YOR119C, strain RIO1, hits give low values 0.636 | locus YOR231W, strain MKK1, hits give low values 0.515 | locus YPL031C, strain PHO85, hits give low values 0.574 | locus YPL153C, strain RAD53, hits give low values 0.529 | locus YPL204W, strain HRR25, hits give low values 0.522 | locus YPL256C, strain CLN2, hits give low values 0.476
inactive: locus YAR019C, strain CDC15, hits give low values 0.925 | locus YBL105C, strain PKC1, hits give low values 0.93 | locus YBR135W, strain CKS1, hits give low values 0.919 | locus YBR136W, strain MEC1, hits give low values 0.926 | locus YBR160W, strain CDC28, hits give low values 0.93 | locus YDL017W, strain CDC7, hits give low values 0.937 | locus YDL028C, strain MPS1, hits give low values 0.921 | [1] 0.932 | locus YDL108W, strain KIN28, hits give low values 0.924 | locus YDL132W, strain cdc53, hits give low values 0.903 | locus YDL214C, strain PRR2, hits give low values 0.745 | locus YDR052C, strain DBF4, hits give low values 0.919 | locus YDR054C, strain cdc34, hits give low values 0.9 | locus YDR226W, strain ADK1, hits give low values 0.911 | locus YFL009W, strain cdc4, hits give low values 0.915 | locus YFL029C, strain CAK1, hits give low values 0.912 | locus YFR003C, strain YPI1, hits give low values 0.928 | locus YFR019W, strain FAB1, hits give low values 0.91 | locus YFR028C, strain CDC14, hits give low values 0.918 | locus YGR092W, strain DBF2, hits give low values 0.524 | locus YHR205W, strain SCH9, hits give low values 0.755 | locus YIL147C, strain SLN1, hits give low values 0.919 | locus YJL128C, strain PBS2, hits give low values 0.946 | locus YJL157C, strain FAR1, hits give low values 0.73 | locus YJR016C, strain ILV3, hits give low values 0.92 | locus YJR066W, strain TOR1 (second series), hits give low values 0.694 | locus YJR066W, strain TOR1, hits give low values 0.532 | locus YKL048C, strain ELM1, hits give low values 0.823 | locus YKL067W, strain YNK1, hits give low values 0.736 | locus YKL101W, strain HSL1, hits give low values 0.811 | locus YKL193C, strain SDS22, hits give low values 0.918 | locus YLR133W, strain CKI1, hits give low values 0.808 | locus YLR403W, strain SFP1, hits give low values 0.663 | locus YMR001C, strain CDC5, hits give low values 0.918 | locus YMR205C, strain PFK2 (second series), hits give low values 0.767 | locus YMR277W, strain FCP1, hits give low values 0.918 | locus YNL006W, strain LST8, hits give low values 0.93 | locus YNL020C, strain ARK1, hits give low values 0.802 | locus YNL161W, strain CBK1, hits give low values 0.924 | locus YNL207W, strain RIO2, hits give low values 0.903 | locus YNL222W, strain SSU72, hits give low values 0.917 | locus YNL307C, strain MCK1 (second series), hits give low values 0.757 | locus YOL078W, strain AVO1, hits give low values 0.918 | locus YOL136C, strain PFK27, hits give low values 0.725 | locus YOR061W, strain CKA2, hits give low values 0.806 | locus YOR329C, strain SCD5, hits give low values 0.924 | locus YPL209C, strain IPL1, hits give low values 0.932 | locus YPR025C, strain CCL1, hits give low values 0.922 | locus YPR106W, strain ISR1, hits give low values 0.926 | locus YPR111W, strain DBF20, hits give low values 0.915 | strain NNK1, hits give low values 0.912 | strain TSCII, hits give low values 0.915
